Compounds with a hit are over-represented: about 3.6% of the library has one in this group of screens.
Bead autofluor: flagged as autofluorescent in microsphere protease counterscreen; 360,000 tested, 3.1% active; compound autofluorescence counterscreen, microsphere flow cytometry; stronger effect = higher value; fluorescence intensity (test concentration not listed); in the data active = fluorescence intensity above about 16000; inconclusive = no clear call, values can overlap the other calls
BoNT-F LC inh: BoNT/F light chain protease inhibitors, primary screen, biochemical, flow cytometry, MLPCN library; 360,000 tested, 0.22% active; Botulinum neurotoxin type F light chain protease (Clostridium botulinum); inhibition, % at 10 µM; AID 588497, 2011; Multiplex microsphere protease cleavage assay; in the data active = inhibition above about 35%, passing the limit was not always enough; inconclusive = no clear call, values can overlap the other calls; also: plate controls were buffer without enzyme for full effect and enzyme alone for no effect
3CLpro inhibitor: SARS-CoV 3CLpro protease inhibitors, primary screen, biochemical, quenched FRET. Replicase polyprotein 1ab (Severe acute respiratory syndrome coronavirus), P0C6X7. recombinant SARS-CoV 3CLpro, quenched FRET peptide cleavage. inhibition, % at 6 µM. 290,000 tested, 0.14% active; in the data active = inhibition above about 12%
BJeLR lethal: MLPCN primary cell-based screen for lethality selective to Ras in HRASV12 cells. BJeLR (HRASV12) viability, CellTiter-Glo ATP luminescence, 48 h. 300,000 tested, 0.17% active. inhibition, % (no concentration beside the values); in the data active = inhibition above about 50%; inconclusive = no clear call, values can overlap the other calls
BoNT A protease: BoNT/A light chain protease inhibitors, primary screen, biochemical, flow cytometry, MLPCN library. Botulinum neurotoxin type A light chain protease (Clostridium botulinum A str. ATCC 3502). inhibition, % at 10 µM. 360,000 tested, 0.17% active. multiplex microsphere protease substrate cleavage. AID 588499, 2011; also: plate controls were buffer without enzyme for full effect and enzyme alone for no effect
Anthrax LF prot: Bacillus anthracis LF protease inhibitors, primary screen, biochemical, multiplex microsphere, MLPCN library; AID 588501, 2011; 360,000 tested, 0.12% active; inhibition, % at 10 µM; multiplex microsphere protease cleavage assay; Lethal factor (Bacillus anthracis), P15917; also: plate controls were buffer without enzyme for full effect and enzyme alone for no effect
Target sequence (P15917 whole entry, looked up): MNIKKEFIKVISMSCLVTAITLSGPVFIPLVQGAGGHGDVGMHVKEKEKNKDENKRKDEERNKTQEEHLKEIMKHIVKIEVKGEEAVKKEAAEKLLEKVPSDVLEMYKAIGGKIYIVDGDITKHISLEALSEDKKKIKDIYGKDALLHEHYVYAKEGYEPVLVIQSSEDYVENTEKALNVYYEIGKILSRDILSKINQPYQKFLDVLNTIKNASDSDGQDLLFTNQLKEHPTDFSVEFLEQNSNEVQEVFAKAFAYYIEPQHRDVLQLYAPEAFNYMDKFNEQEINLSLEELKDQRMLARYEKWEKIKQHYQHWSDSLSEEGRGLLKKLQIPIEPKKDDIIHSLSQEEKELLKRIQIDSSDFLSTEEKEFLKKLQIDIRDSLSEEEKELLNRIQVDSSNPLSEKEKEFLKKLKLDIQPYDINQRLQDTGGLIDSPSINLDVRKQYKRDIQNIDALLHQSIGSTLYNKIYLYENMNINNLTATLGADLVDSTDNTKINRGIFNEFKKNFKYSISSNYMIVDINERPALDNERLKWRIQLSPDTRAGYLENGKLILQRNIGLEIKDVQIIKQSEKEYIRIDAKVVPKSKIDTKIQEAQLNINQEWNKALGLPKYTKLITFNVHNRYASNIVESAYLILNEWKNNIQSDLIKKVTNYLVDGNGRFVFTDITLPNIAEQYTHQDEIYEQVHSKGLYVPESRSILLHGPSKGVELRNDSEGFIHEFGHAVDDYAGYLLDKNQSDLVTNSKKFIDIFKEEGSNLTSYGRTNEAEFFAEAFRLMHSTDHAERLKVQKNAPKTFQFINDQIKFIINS
An asterisk follows results filed as active. Rule as the data show it, unless noted: active = inhibition above about 30%; inconclusive = no clear call, values can overlap the other calls; inactive = below that.

For CCN1C(=O)C(O)(CC(=O)c2ccc3c(c2)OCCO3)c2ccccc21 (stereo not given) the results were Bead autofluor 5525, BoNT-F LC inh -3.7, 3CLpro inhibitor -1.0, BJeLR lethal 3.3, BoNT A protease 0.2 and Anthrax LF prot 0.5.
Cc1cc(C(=O)OCC(=O)NC(C)(C)C)c2ccccc2n1 was read as Bead autofluor 16530*, BoNT-F LC inh -2.5, 3CLpro inhibitor -0.8, BJeLR lethal -5.5, BoNT A protease inconclusive and Anthrax LF prot 0.5.
`Cc1ncc([N+](=O)[O-])n1CC(=O)Nc1ccc(F)cc1` gave Bead autofluor 3894, BoNT-F LC inh inconclusive, 3CLpro inhibitor -0.6, BJeLR lethal 7.1, BoNT A protease 2.3 and Anthrax LF prot -9.1.
For CC12CC3(C)CC(C)(C1)CC(C(=O)NC1=NCCS1)(C2)C3 the results were Bead autofluor 23810*, BoNT-F LC inh -18.1, 3CLpro inhibitor 5.6, BJeLR lethal 7.1, BoNT A protease inconclusive and Anthrax LF prot -2.6.
For COc1ccc(C)cc1NC(=O)COC(=O)c1ccc2c(c1)OCO2 the results were Bead autofluor 2993, BoNT-F LC inh -7.5, BoNT A protease -0.3 and Anthrax LF prot -8.9.
`Cc1cc(OCc2cc(C(=O)NC(C)c3c(C)nn(C)c3C)no2)cc(C)c1Cl` (stereo not given) gave Bead autofluor 5566, BoNT-F LC inh 3.7, 3CLpro inhibitor -0.5, BJeLR lethal 6.5, BoNT A protease 1.2 and Anthrax LF prot -0.2.
CCOC(=O)Cn1c(=O)oc2cc(S(=O)(=O)Nc3cc(OCC)ccc3OCC)ccc21 was read as Bead autofluor 16486*, BoNT-F LC inh -3.0, 3CLpro inhibitor 1.8, BoNT A protease inconclusive and Anthrax LF prot -2.9.
CSc1ccccc1NC(=O)c1cnccn1 was read as Bead autofluor 16758*, BoNT-F LC inh -5.5, 3CLpro inhibitor -3.3, BJeLR lethal 9.0, BoNT A protease inconclusive and Anthrax LF prot -2.3.
CN(C)CCNc1oc(-c2cccc(Cl)c2)nc1C#N was read as Bead autofluor 20990*, BoNT-F LC inh -4.3, 3CLpro inhibitor 0.0, BJeLR lethal 2.7, BoNT A protease -4.5 and Anthrax LF prot 0.6.
`O=C(O)c1ccc(N2C(=O)CC(N3CCN(c4ccc(Cl)cc4)CC3)C2=O)cc1` (stereo not given) gave Bead autofluor 3771, BoNT-F LC inh inconclusive, 3CLpro inhibitor 2.8, BJeLR lethal 3.1, BoNT A protease 0.1 and Anthrax LF prot -8.6.
Screening O=C(O)c1cc[c]([Hg][Cl])cc1 returned Bead autofluor 9321, BoNT-F LC inh -4.2, BoNT A protease 60.3* and Anthrax LF prot -22.5.
Screening Cn1cccc1/C=C1\SC(=Nc2ccccc2)NC1=O returned Bead autofluor 3910, BoNT-F LC inh 35.7*, 3CLpro inhibitor 8.0, BJeLR lethal 28.7, BoNT A protease 2.3 and Anthrax LF prot 13.0.
For CCCn1c2ccccc2c2nnc(SCC(=O)OCC)nc21 the results were Bead autofluor 2128, BoNT-F LC inh -8.3, 3CLpro inhibitor -2.3, BJeLR lethal -1.9, BoNT A protease 0.2 and Anthrax LF prot 0.0.
`COc1ccc(N2CC(C(=O)NC3CCSC3=O)CC2=O)cc1` (stereo not given) gave Bead autofluor 3762, BoNT-F LC inh 15.4, 3CLpro inhibitor -4.6, BJeLR lethal 6.1, BoNT A protease 1.4 and Anthrax LF prot -2.6.
Screening O=C(O)CCCCCNC(=O)c1ccncc1 returned Bead autofluor 19428*, BoNT-F LC inh -0.4, 3CLpro inhibitor -1.1, BJeLR lethal 3.2, BoNT A protease inconclusive and Anthrax LF prot -5.2.
`Cc1ccc(CC2C(=O)N(C)C(=O)N(C)C2=O)s1` gave Bead autofluor 21258*, BoNT-F LC inh -3.5, 3CLpro inhibitor 1.5, BJeLR lethal -11.0, BoNT A protease inconclusive and Anthrax LF prot -1.1.
Screening COc1ccc(CNc2nc(NCc3ccc(OC)c(OC)c3)n(C(=O)c3cccs3)n2)cc1OC returned Bead autofluor 6091, BoNT-F LC inh 0.2, 3CLpro inhibitor 5.4, BJeLR lethal 17.5, BoNT A protease 0.3 and Anthrax LF prot 2.1.
Screening CC(=O)N1CCc2cc(S(=O)(=O)NC(C(=O)NC(C)c3ccccc3)C(C)C)ccc21 (stereo not given) returned Bead autofluor 5765, BoNT-F LC inh -2.2, 3CLpro inhibitor -0.7, BJeLR lethal -0.9, BoNT A protease 0.1 and Anthrax LF prot 0.7.
Screening CN(C)c1ccc(CNn2cnnc2SCC(=O)NC(C)(C)C)cc1 returned Bead autofluor 4255, BoNT-F LC inh 0.5, 3CLpro inhibitor -3.4, BJeLR lethal -1.1, BoNT A protease -0.1 and Anthrax LF prot -2.5.
CC(=O)NC(Cc1cc(C)ccc1C)C(=O)N1CCN(C(=O)c2ccc(Br)cc2)CC1 (stereo not given) was read as Bead autofluor 2462, BoNT-F LC inh 0.7, 3CLpro inhibitor 5.8, BJeLR lethal -2.2, BoNT A protease -0.3 and Anthrax LF prot -1.7.
Screening Cc1ccccc1N1C(=O)[C@@H]2Cc3ccccc3CN2C1=O returned Bead autofluor 19296*, BoNT-F LC inh 6.4, 3CLpro inhibitor -0.1, BJeLR lethal 3.6, BoNT A protease inconclusive and Anthrax LF prot -6.5.
CC1=C(C(=O)N(C)C)CC(CC(=O)NCc2cccc3ccccc23)C(=O)N1Cc1ccc(F)cc1 (stereo not given) was read as Bead autofluor 6185, BoNT-F LC inh 1.1, BoNT A protease 0.0 and Anthrax LF prot -1.0.
For CC(C)(Oc1ccc(Br)cc1Cl)C(=O)Nc1ccon1 the results were Bead autofluor 5251, BoNT-F LC inh 5.2, 3CLpro inhibitor 3.4, BJeLR lethal -0.6, BoNT A protease 3.8 and Anthrax LF prot -1.1.
COc1ccc2c(c1)Cc1sc(NC(=O)c3cccs3)nc1-2 was read as Bead autofluor 18806*, BoNT-F LC inh 2.7, 3CLpro inhibitor -7.3, BJeLR lethal 4.0, BoNT A protease 2.6 and Anthrax LF prot -4.5.
For CCOC(=O)c1cc(NC(=O)c2ccoc2C)cc(C(=O)OCC)c1 the results were Bead autofluor 23038*, BoNT-F LC inh 0.4, 3CLpro inhibitor -3.9, BJeLR lethal -1.3, BoNT A protease inconclusive and Anthrax LF prot -2.9.
Screening COc1ccc(-n2c(/C=C/c3ccc(O)c(OC)c3)nc3ccccc3c2=O)cc1 returned Bead autofluor 2862, BoNT-F LC inh 35.8*, 3CLpro inhibitor 2.3, BJeLR lethal -7.0, BoNT A protease 1.9 and Anthrax LF prot -0.7.
COc1ccccc1NC(=O)C1=C(C)Nc2ncnn2C1c1ccccc1C (stereo not given) was read as 3CLpro inhibitor -3.4 and BJeLR lethal -2.1.
